CHX counter = affects cycloheximide protein synthesis inhibition readout, counter-screen; cell reporter, cycloheximide protein synthesis inhibition counterscreen; max response, %; 300,000 compounds, 12% hits; AID 2314; in the data active = max response mostly above about 13%, no sharp cut-off; inactive = mostly below about 14%; also: read at 38.3 µM for the half of the compounds with a filed dose; 0% is about no effect
NS1 function inh = influenza NS1 inhibition; Potency, µM (highest dose often 46.1 µM), without a hit: top-dose activity, positive = more growth; 270,000 compounds, 0.4% hits; calls by dose curve; also: potency is read from the fitted curve at half-maximal effect; actives are rising curves; nearly all actives have a fitted effect of over 50% in size
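Growth recovery, yeast-based: influenza A NS1 expressed in S. cerevisiae causes slow growth, and suppressors are detected by OD600. The parent strain without NS1 is used as positive control.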
Sm TGR inh = S. mansoni TGR enzyme inhibition; purified TGR, DTNB reduction, TNB absorbance 405 nm; Potency, µM (series often up to 114 µM), for inactives: at the highest dose activity change, negative = inhibition, most hits filed as inhibitors; 360,000 compounds, 3% hits; AID 485364; also: potency is read from the fitted curve at half-maximal effect; % is scaled to controls: 0 for no effect and ±100 for the full control effect; nearly all actives have a fitted effect of over 60% in size
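TGR 20 nM + NADPH 100 uM (dispensed conc.), cpd preinc 15 min RT; start with NADPH (500 uM addition) then DTNB (15 mM addition). Kinetic TNB absorbance, 405 nm filter. Four-parameter Hill fit across titration.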
Pf growth 48h = inhibits P. falciparum growth in the first generation, 48 h. P. falciparum luciferase growth in erythrocytes, 48 h. Potency, µM (series often up to 28.7 µM), for inactives: at the highest dose activity change, negative = inhibition, usual class: inhibitors. 310,000 compounds, 5.9% hits; also: potency is read from the fitted curve at half-maximal effect; % is scaled to controls: 0 for no effect and ±100 for the full control effect
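Firefly luciferase activity from engineered P. falciparum reports growth; inhibitors lower the luminescent signal. Cultures contained 2% hematocrit erythrocytes at 0.1% final parasitemia.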
Shiga inhibitor = blocks Shiga toxin action in Vero cells | Vero cells, Shiga toxin protein synthesis inhibition reporter | inhibition, % at 38.7 µM | 290,000 compounds, 9.2% hits | AID 2315; in the data active = inhibition mostly above about 28%, no sharp cut-off; inactive = mostly below about 43%; also: 0% is about no effect
Pf growth 96h = P. falciparum growth inhibition at 96 hours. P. falciparum luciferase reporter growth, 96 h. Potency, µM (titrated, usually from 28.7 µM), inactives show top-dose activity change, negative = inhibition, most hits filed as inhibitors. 320,000 compounds, 6.9% hits; also: potency is read from the fitted curve at half-maximal effect; % is scaled to controls: 0 for no effect and ±100 for the full control effect
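Cell-based qHTS: luciferase-tagged P. falciparum in erythrocytes (2% hematocrit, 0.05% parasitemia final) incubated with compounds for 96 hours, 37 C, 5% CO2; luciferase detection reagent then added and luminescence measured.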
* = called active by the depositor; ? = inconclusive; . = no result shown. Only some compounds are listed: those with a hit (about 21% of all), similar ones and a draw of the others. Unless noted, calls follow the shape of the dose curve; as a rule, active = well fitted curve in the direction sought with a large enough effect; inconclusive = small, poorly fitted or top-dose-only effect, or another doubt; inactive = no such curve, though single readings can be large; an effect the other way counts as inactive or inconclusive.

SMILES	CHX counter	NS1 function inh	Sm TGR inh	Pf growth 48h	Shiga inhibitor	Pf growth 96h
CC1CCCCN1C(=O)CSc1n[nH]c(-c2ccccc2Cl)n1 (stereo not drawn)	.	.	4%	.	.	.
COC(=O)C1C(=O)c2c([nH]c(C(=O)OCC3CCCO3)c2C)CC1C (stereo not drawn)	23*	1%	-2%	90%	58*	?
COc1ccc(NS(=O)(=O)c2cccc(C(=O)N/N=C(\C)c3cccnc3)c2)cc1	.	.	-3%	0%	.	?
CC(C)(C)c1ccc(/C=N/NC(=O)C[n+]2ccccc2)cc1	7	-2%	11%	?	12	-19%
NC(=O)CCCCC1CCSS1 (stereo not drawn)	.	.	.	?	.	11µM*
N/C(=N\OC(=O)CCCOc1ccccc1)c1ccccn1	26*	-4%	.	30%	42*	-22%
Cc1ccc(/C=N/NC(=O)c2nnn(-c3nonc3N)c2CNc2ccccc2)cc1	-4	10%	-9%	13%	-12	-25%
Oc1ccc(/C(Cc2ccccn2)=N\Nc2ccccc2)c(O)c1	-1	.	?	9%	-5	7%
CCOC(=O)c1ccc(NC(=O)C(C)NS(=O)(=O)c2ccc(OC)cc2)cc1 (stereo not drawn)	-3	-12%	-10%	?	-1	3%
COc1ccc(C)cc1NC(=O)CSc1nc(=O)n(Cc2ccncc2)c2c1CCC2	.	.	-3%	.	.	.
COc1ccc(NC(=O)CN(c2ccc(OC)c(Cl)c2)S(=O)(=O)c2ccccc2)cc1	-5	9%	4%	-42%	.	?
O=C(CN1C(=O)CC(c2ccco2)Sc2ccccc21)NCc1ccc2c(c1)OCO2 (stereo not drawn)	5	13%	-24%	?	9	?
C/C(=N\Nc1nc2ccccc2c(=O)n1O)c1ccco1	47*	5%	40µM*	162%	62*	280%
Cc1nc(SCCC(=O)O)c2ccccc2n1	0	10%	3%	10%	-8	?
COc1ccc(/C=N/NC(=O)CSc2ccccc2)cc1OC	14*	-13%	8%	5%	13	-20%
COC(=O)c1nc(-c2ccc3c(n2)C(=O)C(N)=C(OC)C3=O)c(N)c(-c2ccc(OC)c(OC)c2O)c1C	11	?	1%	0.093µM*	-7	?
O=S(=O)(c1ccc2c(c1)OCO2)N1CCN(S(=O)(=O)c2c(F)cccc2F)CC1	-5	.	.	.	-4	.
O=C(c1ccccc1)N1CCN(CC(O)COc2ccc(Br)cc2)CC1 (stereo not drawn)	-3	?	-4%	-6%	.	9.3µM*
COc1cc(OC)cc(-n2nnc(-c3nc(-c4ccccc4Cl)no3)c2N)c1	.	.	0%	.	.	.
O=C(Nc1cccc([N+](=O)[O-])c1)C1COc2ccccc2O1 (stereo not drawn)	11*	-10%	?	-12%	15	?
